# High-throughput results as filed in PubChem BioAssay.
# A selection: hits, their analogues and other compounds. The true share with any hit is near 12%.
# BAZ2B block: blocks human BAZ2B; Q9UIF8; AlphaScreen BAZ2B-H3K14Ac peptide displacement; Potency, µM (doses to about 114 µM), most hits filed as inhibitors; 360,000 tested, 4.4% active; note: nearly all actives have a fitted effect of over 60% in size
#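 AlphaScreen luminescence quantifies BAZ2B engagement of H3K14Ac peptide; the protein and biotinylated peptide are both at 50 nM final, buffer PBS pH 7.4 with 0.01% Tween-20, all steps at room temperature.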
# Sfp inh: blocks B. subtilis Sfp PPTase activity; Q9F4F7; Biochemical Sfp PPTase activity, qHTS; Potency, µM, most hits filed as inhibitors; 310,000 tested, 3.5% active;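 note: the enzyme is Sfp with the accession as filed and its product quenches rhodamine fluorescence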
#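 After 15 min at room temperature with compound, 15 nM Sfp received 5 uM rhodamine-CoA plus 12.5 uM BHQ-2-ybbR (50 mM Hepes pH 7.6, 10 mM MgCl2). Rate came from the fluorescence difference over 30 min, ex 525/em 598 nm.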
# L3MBTL1 block: L3MBTL1 (human) inhibition; AlphaScreen L3MBTL1–H3K9me1 peptide binding; Potency, µM (titrated, usually from 57.1 µM), most hits filed as inhibitors; Q9Y468; 230,000 tested, 0.66% active; note: nearly all actives have a fitted effect of over 60% in size
# Target sequence (Q9Y468 whole entry, looked up): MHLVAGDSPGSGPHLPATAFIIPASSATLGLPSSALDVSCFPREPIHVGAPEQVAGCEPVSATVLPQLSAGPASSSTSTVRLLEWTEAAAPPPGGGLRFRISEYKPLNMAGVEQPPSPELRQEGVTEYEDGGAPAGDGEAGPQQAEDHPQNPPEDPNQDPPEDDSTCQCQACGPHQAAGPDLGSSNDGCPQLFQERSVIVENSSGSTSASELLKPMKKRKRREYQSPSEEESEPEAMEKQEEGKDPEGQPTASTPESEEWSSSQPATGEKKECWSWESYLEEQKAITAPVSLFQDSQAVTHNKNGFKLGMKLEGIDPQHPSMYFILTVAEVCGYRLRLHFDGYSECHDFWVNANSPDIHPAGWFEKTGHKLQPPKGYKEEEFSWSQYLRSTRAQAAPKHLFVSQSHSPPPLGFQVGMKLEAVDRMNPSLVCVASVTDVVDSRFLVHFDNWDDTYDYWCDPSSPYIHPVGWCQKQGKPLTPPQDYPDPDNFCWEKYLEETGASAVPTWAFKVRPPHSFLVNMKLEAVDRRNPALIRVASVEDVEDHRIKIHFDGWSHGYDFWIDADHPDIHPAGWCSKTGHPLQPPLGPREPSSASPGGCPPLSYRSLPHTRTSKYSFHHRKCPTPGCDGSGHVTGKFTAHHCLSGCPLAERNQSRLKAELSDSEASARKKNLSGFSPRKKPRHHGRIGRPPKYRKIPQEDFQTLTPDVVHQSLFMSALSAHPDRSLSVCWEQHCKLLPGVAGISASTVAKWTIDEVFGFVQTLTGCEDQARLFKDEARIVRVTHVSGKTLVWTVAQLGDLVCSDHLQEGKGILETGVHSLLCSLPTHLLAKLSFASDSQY
#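 L3MBTL1 (50 nM) pre-complexed 30 min with biotinylated H3(1-15)K9me1 peptide (75 nM), then compounds added for 30 min at room temperature; AlphaScreen streptavidin donor/nickel chelate acceptor beads (10 ug/mL final) read after 30 min dark incubation.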
# G9a block: G9a (human) methyltransferase inhibition; Q96KQ7; G9a H3K9 monomethylation, AlphaScreen, 2 h; Potency, µM (top dose mostly 102 µM), hits mostly inhibitors; 350,000 tested, 8.8% active; note: nearly all actives have a fitted effect of over 75% in size
#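 Methyltransferase reactions run at room temperature for 2 h (20 nM enzyme, 500 nM biotin-H3K9 peptide, 20 uM SAM) after a 15 min compound preincubation; product detected by AlphaScreen beads and anti-H3K9me1 antibody.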
# JMJD2A Tudor inh: JMJD2A Tudor domain (human) inhibition. AID 504339. AlphaScreen JMJD2A-Tudor / H3K4me3 peptide binding. 390,000 tested, 4.4% active. O75164. Potency, µM (top dose mostly 114 µM), hits mostly inhibitors; note: nearly all actives have a fitted effect of over 50% in size
# HP1b chromo inh: HP1-beta chromodomain-methylated histone interaction inhibition | Potency, µM (titrated, usually from 114 µM), usual class: inhibitors | 390,000 tested, 0.56% active | AlphaScreen HP1-beta / biotin-H3K9me3 peptide binding | AID 540317; note: nearly all actives have a fitted effect of over 70% in size
#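 Compound inhibition of the preformed complex between 50 nM HP1-beta and 50 nM biotinylated H3K9me3 peptide was read by AlphaScreen. Buffer was PBS pH 7.4 with 0.01% Tween-20. Incubations ran 30 min at room temperature, with 10 ug/mL donor/acceptor beads.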
# A number is an active result; . = inactive; ? = inconclusive; / = no result shown; ! = not confirmed by another sample; [ ] = another dose, or the depositor's remark. Calls come from the whole dose curve; as a rule, active = well fitted curve in the direction sought with a large enough effect; inconclusive = small, poorly fitted or top-dose-only effect, or another doubt; inactive = no such curve, though single readings can be large; an effect the other way counts as inactive or inconclusive.
SMILES,BAZ2B block,Sfp inh,L3MBTL1 block,G9a block,JMJD2A Tudor inh,HP1b chromo inh
CCCS(=O)(=O)C/C(N)=N/OC(=O)c1ccccc1Cl,.,.,/,40µM,.,.
CCCSC1=NC2(CCN(C(=O)NC3CCCCC3)CC2)N=C1c1ccc(C)cc1,.,/,/,.,.,.
CCCc1nc2ccccc2c(=O)n1NC(=O)c1c(O)c2ccccc2n(C)c1=O,.,.,.,.,.,.
CN1CC(C(=O)O)Cc2c1ccc1ccccc21 (stereo not drawn),.,?,.,20µM,.,.
COc1ccc(NC(=O)Nc2c[nH]c(=O)[nH]c2=O)cc1,.,.,/,.,.,.
CCOC(=O)c1c(NC(=O)c2cc(CC)on2)sc(C)c1C,.,/,/,7.08µM,.,?
O=C(Cn1nc(Cc2cccnc2)c2ccccc2c1=O)Nc1cccc(C(F)(F)F)c1,.,/,/,?,.,.
COc1ccc(CNC2CCCC2)c(OC)c1OC,.,.,/,.[12.7 µM],.,.
CC1=C(C(=O)N2CCN(c3ccccc3)CC2)C2(CCCCC2)OC1=O,.,/,/,.,.,.
CC(C)c1ccc(NC2CCCN(C(=O)c3cnsn3)C2)cc1 (stereo not drawn),?,.,/,35µM,.,.
COc1ccc2oc(C(=O)NC(C)c3ccccn3)c(C)c2c1 (stereo not drawn),/,/,.,/,.,.
O=C(N[C@@H](Cc1ccccc1)C(=O)O)c1ccccc1,/,.,/,/,/,/
COC(=O)c1ccccc1NC(=O)c1c(C)oc2ncn(C)c(=O)c12,.,/,/,.,.,.
Cc1ccccc1CC1(CO)CCCN(C(=O)c2ccc3ncccc3c2)C1 (stereo not drawn),.,.,.,/,8.9µM,.
O=C(NNS(=O)(=O)c1ccccc1)c1ccc([N+](=O)[O-])cc1,.,.,.,.,.,.
COc1cccc(CNC(=O)C2CCN(S(=O)(=O)c3c(C)noc3/C=C/c3cccs3)CC2)c1,/,/,/,.,.,.
CC(C)(C)C(=O)N1CCc2cc(-c3csc(N)n3)ccc21,50µM,.,.,.[0.501 µM],.,.
CC1=C(C(=O)Nc2ccc(Cl)cc2)C(c2cccs2)n2nc(SCc3cccc(C)c3)nc2N1 (stereo not drawn),.,/,/,.,.,.
O=C(Nc1nnc(S(=O)(=O)N2CCCCCC2)s1)c1ccccc1,8.9µM!,.,.,16µM!,28µM!,.
CCOC(=O)c1n[nH]n2c1nc(=S)c1ccccc12,.,?,/,10µM,89µM,.
O=C(O)c1ccc(-c2ccc(-c3ccccc3)cc2)s1,50µM,.,/,?,/,/
COc1ccc(C(=O)NCCNc2nc3ccc(C)cc3cc2C#N)cc1,.,?,.,45µM,.,.
COc1cc(Cl)c(C)cc1NC(=O)CNC(C)c1ccccc1OC (stereo not drawn),/,.,.,.,.,.
C[C@@H]1C[C@H]2[C@@H]3CCC4=CC(=O)C=C[C@]4(C)[C@@]3(Cl)[C@@H](O)C[C@]2(C)[C@@]1(OC(=O)c1ccco1)C(=O)CCl,.,/,.,.,.,.
O=C1ON=C(c2ccccc2)/C1=C/c1ccc(O)cc1,.,50µM,.,50µM,.,.
SMILES,BAZ2B block,Sfp inh,L3MBTL1 block,G9a block,JMJD2A Tudor inh,HP1b chromo inh
CCN(C(=O)COC(=O)c1nc(Cl)ccc1Cl)C1CCS(=O)(=O)C1 (stereo not drawn),.,/,.,1.4µM,.,.
Cc1c(NC(=S)NC(=O)c2cccc([N+](=O)[O-])c2)c(=O)n(-c2ccccc2)n1C,.,.,/,44.7µM,.,.
O=C(Nc1ccc(Cl)cc1)N(CCCN1CCOCC1)Cc1cccs1,.,.,/,.,.,.
O=C(O)c1ccccc1C=NNc1ccc([N+](=O)[O-])cn1,/,/,/,/,.,.
O=S(=O)(Nc1ccc(N2CCCCC2)cc1)c1ccc(F)cc1F,?,.,.,44.7µM,?,.
NC(=O)C[n+]1cccc2ccccc21,.,.,.,?,22.4µM,.
CCOC(=O)C1=CN(C(=O)OC(C)(C)C)C(CN2C(=O)COCC2=O)C1 (stereo not drawn),/,.,/,/,.,?
O=C(Nc1cccc2cccnc12)C(Cl)(Cl)Cl,/,/,/,/,.,.
Cc1ccc2c(c1)NC(=O)c1cccc([N+](=O)[O-])c1CO2,.,.,.,50µM,/,/
CCOC(=O)CSC1=C(C#N)C(=O)NC(c2ccc(OC)cc2)S1 (stereo not drawn),50.1µM,44.7µM,/,?,25.1µM,.
COc1ccc(-c2nc(C)c(CCNC(=O)C(=O)Nc3ccccc3C#N)s2)cc1OC,.,/,/,.,.,.
O=C(Nc1ccccc1C(=O)Nc1ccccc1C(=O)O)c1ccccc1,.,.,/,.,.,.
Cc1ccc(C)c(N2CCN(C(=O)c3nn(C)c4c3CS(=O)(=O)c3ccccc3-4)CC2)c1,.,.,/,.,.,.
N=C(N)SCc1cn(-c2ccccc2)nc1-c1ccc(Br)cc1,.,50µM,.,50µM,.,.
CC1C/C(=N\NC(=O)c2ccc([N+](=O)[O-])cc2)CC(C)(C)C1 (stereo not drawn),.,79µM,/,.[12.7 µM],.,.
CCOC(=O)c1c(-c2ccccc2)csc1NC(=O)C(C)NCCCN1CCOCC1 (stereo not drawn),40µM,40µM,.,11µM,50µM,?
CCOc1ccc2nc(/N=C/c3c(C)[nH]n(-c4ccccc4)c3=O)sc2c1,.,10µM,.,25µM,.,?
CC(=O)/C(=N\Nc1ccc(C)cc1)N1CCOCC1,.,.,.,28.2µM,.,.
COC(=O)C(Cc1c[nH]c2ccccc12)NC(=O)c1cc(-c2ccc(OC)c(OC)c2)oc1C (stereo not drawn),.,32µM,.,50µM,50µM,.
